From PubChem BioAssay (NCATS)
Inconclusive results are not listed. A call without a number means that no potency is given here. The source made the active and inactive calls. Calls come from the whole dose curve; as a rule, active = well fitted curve in the direction sought with a large enough effect; inconclusive = small, poorly fitted or top-dose-only effect, or another doubt; inactive = no such curve, though single readings can be large; an effect the other way counts as inactive or inconclusive.

Assay: P-glycoprotein substrates identified in KB-3-1 adenocarcinoma cell line, qHTS therapeutic library screen (AID 1346986); note: nearly all actives have a fitted effect of over 60% in size
Settings: KB-3-1 parental cells viability, CellTiter-Glo, 72 h; series mostly up to 44.5 µM; activity change, negative = cytotoxicity: at the top concentration
How it was run: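 72 h cell-killing screen, 500 cells/well, CellTiter-Glo luminescence. Paired lines KB-3-1/KB-8-5-11; P-gp dependence checked by tariquidar co-treatment and HEK-293 MDR-19 versus empty-vector cells.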
With NCCOCCOCCNC(=O)Cc1ccc(Nc2nc(NCc3ccc(F)cc3)nc(NCC3CCCCC3)n2)cc1 the “outcome” value was “inactive”. For C=C1C(=O)OC2CC(C)=C(C(C)CCCO[C@@H]3O[C@H](CO)[C@@H](O)[C@H](O)[C@H]3O)C(O)C12 (some centres not stated), the “outcome” value was “inactive [at 17.4 µM]”. For CC1=CC(=O)C2C(C)(C)CC(O)CC2(C)C1CO (configuration not stated), the “outcome” value was “inactive”. In the case of C=CC(C)(C)O[C@@H]1O[C@H](CO[C@@H]2OC[C@](O)(CO)[C@H]2O)[C@@H](O)[C@H](O)[C@H]1O, the “outcome” value is reported as “inactive”. In the case of CC(C)CC(=O)O[C@@H]1OC=C(CO[C@@H]2O[C@H](CO[C@@H]3O[C@H](CO)[C@@H](O)[C@H](O)[C@H]3O)[C@@H](O)[C@H](O)[C@H]2O)[C@H]2C[C@H](O)[C@@H](CO)[C@@H]12, the “outcome” value is reported as “inactive [at 17.4 µM]”. With C[C@@H]1CC[C@H]2C(C)(C)[C@H](O)[C@H](O)C[C@]2(C)[C@@]12Cc1c(O)cc3c(c1O2)CNC3=O the “outcome” value was “inactive”. With COC1CC(=O)CCC(C)OC(=O)CC1O (configuration not stated) the “outcome” value was “inactive”. In the case of O=C(/C=C/c1c(C(=O)O)[nH]c2cc(Cl)cc(Cl)c12)Nc1ccccc1, the “outcome” value is reported as “inactive”. For COC1C2=C(COC2=O)C2(C)CCCC(C)(CO)C2C1OC(=O)c1ccccc1 (configuration not stated), the “outcome” value was “inactive [at 17.4 µM]”. For C=C1C2=CC(O)C(C)C1(C)CC/C(C)=C/CCC1(C)OC1C2=O (configuration not stated), the “outcome” value was “inactive”. For CC(C)[C@@H](C)/C=C/[C@@H](C)[C@H]1CC[C@H]2C3=CC=C4C[C@@H](O)CC[C@]4(C)[C@H]3CC[C@]12C, the “outcome” value was “inactive [at 17.4 µM]”. In the case of CC1=C(CC(=O)O)c2cc(F)ccc2C1=Cc1ccc(S(C)(=O)=O)cc1, the “outcome” value is reported as “inactive”. With COc1ccc(/C=C/C(=O)O[C@H]2[C@@H]3C=CO[C@@H](O[C@@H]4O[C@H](CO)[C@@H](O)[C@H](O)[C@H]4O)[C@@H]3[C@@]3(CO)O[C@@H]23)cc1O the “outcome” value was “inactive [at 17.4 µM]”. In the case of C=C/C=C/[C@@H]1OC[C@H](/C=C/C=C/C)[C@H]1O, the “outcome” value is reported as “inactive [at 93.4 µM]”. In the case of CC(/C=C/C1(O)C(C)CC(O)CC1(C)C)OC1OC(CO)C(O)C(O)C1O (configuration not stated), the “outcome” value is reported as “inactive”. For CC(CCC1C(C(=O)O)=CC(=O)CC1(C)C)O[C@@H]1O[C@H](CO)[C@@H](O)[C@H](O)[C@H]1O (some centres not stated), the “outcome” value was “inactive”. In the case of CC(C)(O)C1CC=C(C(=O)OCC2OC(Oc3c(O)cc(C(=O)O)cc3O)C(O)C(O)C2O)CC1 (configuration not stated), the “outcome” value is reported as “inactive [at 17.4 µM]”. In the case of NC(=O)c1cccc(-c2cc(O)cc(OC(=O)NC3CCCCC3)c2)c1, the “outcome” value is reported as “inactive [at 17.4 µM]”. In the case of COc1cc(CCc2ccccc2)c(C(=O)O)c2c1CC(C(C)(C)O)O2 (configuration not stated), the “outcome” value is reported as “inactive”. In the case of NCCCC[C@H](NC(=O)[C@@H]1Cc2ccccc2CN1C(=O)CCC(=O)c1ccccc1)C(=O)NCC(c1ccccc1)c1ccccc1, the “outcome” value is reported as “inactive”. In the case of CC(C)c1ccc(CC(=O)N2CCC[C@@H](c3cccc(OC(C)(C)C(=O)O)c3)C2)cc1, the “outcome” value is reported as “inactive”. With CC(c1c[nH]c2ccccc12)C(O)C(=O)O (configuration not stated) the “outcome” value was “inactive”. With CCC[C@@H]1C[C@@H](C(=O)N[C@@H]([C@H]2O[C@H](SC)[C@H](O)[C@@H](O)[C@@H]2O)[C@@H](C)O)N(C)C1 the “outcome” value was “inactive”. In the case of CC(C)CC(=O)n1cc(C(N)=O)c(=O)cc1C(O)c1ccccc1 (configuration not stated), the “outcome” value is reported as “inactive”. In the case of CN1C(=O)c2ccccc2-n2c(nc3ccccc3c2=O)/C1=C/c1ccccc1, the “outcome” value is reported as “inactive”. With CC1=C2CC3OC3(C)CCC3OC3(C)CC2OC1=O (configuration not stated) the “outcome” value was “inactive”.

Assay: P-glycoprotein substrates identified in KB-8-5-11 adenocarcinoma cell line, qHTS therapeutic library screen (AID 1346987); note: nearly all actives have a fitted effect of over 65% in size; note: potency is the fitted concentration of half-maximal effect
Settings: KB-8-5-11 (P-gp overexpressing) viability, CellTiter-Glo, 72 h; series mostly up to 44.5 µM; activity change, negative = cytotoxicity: at the top concentration
How it was run: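 Luminescence from CellTiter-Glo, read 5 min after addition, quantified survival of KB-8-5-11 (P-gp-overexpressing) cells exposed to compounds for 72 h. AC50 was derived from concentration-response curves.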
For C[C@@H]1O[C@@H](O[C@H]2[C@H](O[C@H]3[C@H](O[C@H]4CC[C@@]5(C)C(CC[C@]6(C)C5CC=C5[C@@H]7CC(C)(C(=O)O)C[C@@H](O)[C@]7(C)CC[C@]56C)[C@@]4(C)CO)O[C@H](C(=O)O)[C@@H](O)[C@@H]3O)O[C@H](CO)[C@H](O)[C@@H]2O)[C@H](O)[C@H](O)[C@H]1O (some centres not stated), the activity change, negative = cytotoxicity was 7.09% [at 9.29 µM] (inactive). For O=C1N(CC2CCCCN2)CCN1c1ccccc1 (configuration not stated), the “outcome” value was “inactive”. With COc1cc2c(Nc3ccc(Cl)c(Cl)c3F)ncnc2cc1OCC1C[C@@H]2CN(C)C[C@@H]2C1 (some centres not stated) the Potency was 18.4 µM (active). With CC1OC(O[C@H]2[C@@H](O)C[C@@]3(C)C([C@H](O)C[C@]4(C)C3CC=C3C5CC(C)(C)CC[C@]5(C(=O)OC5OC(CO)C(O)C(O)C5OC5OCC(OC6OCC(OC7OCC(O)C(O)C7O)C(O)C6O)C(OC6OCC(O)(CO)C6O)C5O)CC[C@]34C)[C@]2(C)CO)C(O)C(O)C1O (some centres not stated) the activity change, negative = cytotoxicity was 1.18% [at 9.29 µM] (inactive). In the case of C[C@@H]1O[C@@H](O[C@H]2[C@H](O[C@H]3CC[C@@]4(C)C(CC[C@]5(C)C4CC=C4[C@@H]6CC(C)(C)CC[C@]6(C(=O)O)CC[C@]45C)[C@]3(C)CO)OC[C@H](O)[C@@H]2O)[C@H](O)[C@H](O[C@@H]2OC[C@@H](O)[C@H](O)[C@H]2O)[C@H]1O (some centres not stated), the activity change, negative = cytotoxicity is reported as -3.86% [at 9.29 µM] (inactive). With CC[C@H](/C=C/[C@@H](C)[C@H]1CC[C@H]2[C@@H]3CC=C4C[C@@H](O)CC[C@]4(C)[C@H]3CC[C@]12C)C(C)C the activity change, negative = cytotoxicity was 0.93% [at 5.11 µM] (inactive).
